In paper PMC10812921, “Transcriptional Coactivator BOB1 (OBF1, OCA-B) Modulates the Specificity of DNA Recognition by the POU-Domain Factors OCT1 and OCT2 in a Monomeric Configuration”:

Each sequence was assayed against T1, POU2 (OCT2 POU domain) (human, UniProt P09086 175-386) (assay: EMSA-SELEX-seq; no BOB1; 20 mM Tris-HCl pH 7.6, 140 mM NaCl, 10% glycerol, 0.5 mM EDTA, 0.05% Triton X-100, 0.1 mg/mL BSA, 0.1 mg/mL poly(dI-dC), 5 mM DTT, room temperature, 20 min; high values mean tight binding). Conditions: protein: recombinant; dsDNA, one strand shown.
T1 sequence: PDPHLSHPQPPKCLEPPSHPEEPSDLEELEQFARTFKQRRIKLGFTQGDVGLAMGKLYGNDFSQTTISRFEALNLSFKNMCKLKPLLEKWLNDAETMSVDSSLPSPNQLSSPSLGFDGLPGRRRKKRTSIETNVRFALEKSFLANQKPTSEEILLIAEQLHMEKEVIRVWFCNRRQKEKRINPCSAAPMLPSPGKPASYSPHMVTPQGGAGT
Method in brief: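 Binding preference means the percentage of sequenced 8-mers matching a motif pattern. Tagged POU-domain proteins (30 ng), expressed in E. coli BL21, purified under denaturing conditions and renatured, were mixed with 300 ng of a PCR-amplified double-stranded random 35-nt library, with or without 28 ng coactivator protein, for 20 min at RT in 20 μL Tris–HCl pH 7.6 binding buffer. Selection was repeated over four rounds of excising complex bands from native 6% PAGE, eluting and PCR amplification, followed by Illumina sequencing.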
For AACTTAAG, the binding signal was 0.042 % of ANNNNAAN 8-mers. AGTGGAAT was tested, and the binding signal was 0.121 % of ANNNNAAN 8-mers. With ATGCAAAA the binding signal was 1.17 % of ANNNNAAN 8-mers. In the case of ACATCAAT, the binding signal is reported as 0.057 % of ANNNNAAN 8-mers. With AAGTAAAC the binding signal was 0.0489 % of ANNNNAAN 8-mers. ACATAAAC was tested, and the binding signal was 0.106 % of ANNNNAAN 8-mers. ACAATAAG was tested, and the binding signal was 0.042 % of ANNNNAAN 8-mers. In the case of ATTATAAT, the binding signal is reported as 1.04 % of ANNNNAAN 8-mers. ATCGTAAA was tested, and the binding signal was 0.0552 % of ANNNNAAN 8-mers. ATTGCAAG was tested, and the binding signal was 0.0397 % of ANNNNAAN 8-mers. For AGCTCAAT, the binding signal was 0.0316 % of ANNNNAAN 8-mers. ACAAGAAC was tested, and the binding signal was 0.0201 % of ANNNNAAN 8-mers. With ATTTCAAA the binding signal was 0.0852 % of ANNNNAAN 8-mers. For ACGGCAAG, the binding signal was 0.027 % of ANNNNAAN 8-mers. In the case of ACTTAAAT, the binding signal is reported as 0.11 % of ANNNNAAN 8-mers. For AACCAAAA, the binding signal was 0.0449 % of ANNNNAAN 8-mers. In the case of ATGGGAAG, the binding signal is reported as 0.0696 % of ANNNNAAN 8-mers. In the case of AATGGAAA, the binding signal is reported as 0.155 % of ANNNNAAN 8-mers. In the case of AATGCAAT, the binding signal is reported as 0.0949 % of ANNNNAAN 8-mers. With ACTCCAAG the binding signal was 0.0196 % of ANNNNAAN 8-mers. In the case of ACCAGAAC, the binding signal is reported as 0.0127 % of ANNNNAAN 8-mers. With AAGCAAAT the binding signal was 0.27 % of ANNNNAAN 8-mers. AACTCAAA was tested, and the binding signal was 0.0368 % of ANNNNAAN 8-mers. For ATAGGAAC, the binding signal was 0.0449 % of ANNNNAAN 8-mers. ACCGCAAT was tested, and the binding signal was 0.019 % of ANNNNAAN 8-mers. AGAAGAAG was tested, and the binding signal was 0.0547 % of ANNNNAAN 8-mers. In the case of ATGGAAAG, the binding signal is reported as 0.112 % of ANNNNAAN 8-mers. With AAAACAAC the binding signal was 0.0345 % of ANNNNAAN 8-mers. With AGACGAAT the binding signal was 0.0581 % of ANNNNAAN 8-mers. With AAACCAAA the binding signal was 0.0506 % of ANNNNAAN 8-mers. AAGTGAAC was tested, and the binding signal was 0.0305 % of ANNNNAAN 8-mers. With ACTGTAAG the binding signal was 0.027 % of ANNNNAAN 8-mers. AGCTTAAC was tested, and the binding signal was 0.0219 % of ANNNNAAN 8-mers. AACTTAAA was tested, and the binding signal was 0.0501 % of ANNNNAAN 8-mers. For ACAGAAAA, the binding signal was 0.0472 % of ANNNNAAN 8-mers. AGGAAAAG was tested, and the binding signal was 0.08 % of ANNNNAAN 8-mers. With AACCTAAG the binding signal was 0.0213 % of ANNNNAAN 8-mers. With ACGACAAG the binding signal was 0.023 % of ANNNNAAN 8-mers. AGTGCAAT was tested, and the binding signal was 0.0455 % of ANNNNAAN 8-mers.
